Data on five compounds can be found in PubChem BioAssay.

The test system of assay [1] is Human papillomavirus type 1a protein E7 (residues 44-93). As to the kind of experiment: HPV1a E7 fragment binders on microarrays, primary screen, biochemical, small-molecule microarray, residues 44-93, 635 nm fluorescence (AID 1108).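 Note: E7 fragment applied at 1 µg/mL in TBST for 1 h at 4 C; score combines spot fluorescence with its signal to noise ratio.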 As to conditions: small-molecule microarray binding, fluorescence 635 nm; higher = more signal.
Assay [2] can be described thus: modulators of HCV replicon luciferase signal, primary screen, HCV replication inhibitor project, Huh7 cells, luciferase reporter (AID 1109).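 Note: huh7 hepatoma cells harbouring a luciferase neomycin HCV replicon reporter; luciferase luminescence as measure of HCV replicon replication; test concentration not given here.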 As to conditions: 48 h, higher = more signal.
Assay [3] has as its target Left-right determination factor 2 (Homo sapiens) (UniProt O00292). As to the kind of experiment: LEFTY2 binders on small-molecule microarrays, primary screen, biochemical, small-molecule microarray, 635 nm fluorescence scan (AID 1110). Conditions: LEFTY2 binding, higher = more signal.
In assay [4] the target is Calmodulin-1 (Homo sapiens) (UniProt P0DP23). In words: CALM1 binders on microarrays, EGTA buffer, profiling panel, biochemical, small-molecule microarray, Cy5-labelled CALM1 (AID 1111).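 Note: labelled calmodulin applied in Tris saline Tween buffer holding calcium plus EGTA and DTT.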 As to conditions: Cy5-CALM1 binding fluorescence, higher = more signal.
Assay [5] shares this target. In words: calcium-bound CALM1 binders on microarrays, profiling panel, artefact control for SMM control-protein annotation, biochemical, small-molecule microarray, Cy5-labelled CALM1, plus calcium (AID 1112).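 Note: score merges spot fluorescence with signal to noise from triplicate slides.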 Conditions: Cy5-CALM1 binding fluorescence, higher = more signal.
A short description of assay [6]: small-molecule microarray binders of probe aWnt5a, primary screen, biochemical, biotinylated probe, 635/667 nm fluorescence (AID 1113).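 Note: score merges 667 nm fluorescence intensity with signal-to-noise per printed feature.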 As to conditions: higher = more signal.
Assay [7] in a line: small-molecule microarray binders of probe aShh, primary screen, biochemical, biotinylated probe, 635/667 nm fluorescence (AID 1114).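 Note: probe is biotin-labelled aShh protein from a stem cell growth factor screen; measures binding of labelled protein to compounds printed on the slide; score merges feature fluorescence at 667 nm with signal-to-noise.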 As to conditions: higher = more signal.
A short description of assay [8]: small-molecule microarray binders of probe aNog, primary screen, biochemical, biotinylated probe, 635/667 nm fluorescence (AID 1115).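 Note: probe is biotinylated aNog protein used at 0.15 µg/mL for 1 h at 4 C; z-score combines 667 nm fluorescence of each spot with its signal to noise.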 Conditions: higher = more signal.
The target of assay [9] is Torsin-1A-interacting protein 1 (Homo sapiens) (UniProt Q5JTV8). In words: LAP1 binders from COS7 cell lysate, primary screen, small-molecule microarray, 635/667 nm fluorescence (AID 1116). Conditions: COS7-hLAP1 lysate binding, 635 nm fluorescence, higher = more signal.
Assay [10] addresses Alpha-bungarotoxin (Bungarus multicinctus) (UniProt P60615). In words: alpha-bungarotoxin binders on microarray, profiling panel, artefact control for SMM control protein annotation, biochemical, small-molecule microarray, Alexa647 label, 635/667 nm fluorescence (AID 1117). As to conditions: alpha-BTX-A647 binding fluorescence, higher = more signal.
In a further assay the target is Albumin (Bos taurus) (UniProt P02769). As to the kind of experiment: bovine serum albumin binders on microarray, profiling panel, artefact control for SMM control protein annotation, biochemical, small-molecule microarray, Alexa647 label, 635/667 nm fluorescence (AID 1118).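 Note: score merges 667 nm emission intensity and signal-to-noise per printed compound spot.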 Conditions: BSA-A647 binding, fluorescence 635 nm, higher = more signal.
Assay [11] can be described thus: small-molecule microarray binders of probe aXIP, primary screen, biochemical, NeuroSMM set, 635/667 nm fluorescence (AID 1119).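 Note: probe is the protein aXip251-270 applied at 1 µg/mL to compound-printed slides; binding of probe to printed compounds measured as 667 nm fluorescence plus signal to noise.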 As to conditions: higher = more signal, called active from +8 up or from −8 down.
A short description of assay [12]: small-molecule binders of probe aNOTCH3, primary screen, biochemical, small-molecule microarray, 635/667 nm fluorescence (AID 1120).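 Note: probe is a biotin-tagged antibody raised against NOTCH3 rather than NOTCH3 protein; score merges spot fluorescence near 667 nm with spot signal to noise.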 As to conditions: higher = more signal.
Assay [13] can be described thus: small-molecule binders of probe aNOTCH2, primary screen, biochemical, small-molecule microarray, 635/667 nm fluorescence (AID 1121).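 Note: score merges feature fluorescence read at 667 nm with its signal to noise.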 As to conditions: higher = more signal.
For assay [14], the target named is Carbonic anhydrase 2 (Homo sapiens) (UniProt P00918). As to the kind of experiment: CAII small-molecule binders, profiling panel, biochemical, small-molecule microarray, Alexa647-labelled CAII (AID 1122). As to conditions: CAII-A647 binding fluorescence, higher = more signal.
Assay [15] is described as follows: COS7 lysate on small-molecule microarray, probe aHis, 635 nm (AID 1123).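 Note: z-score combines 667nm fluorescence intensity with signal-to-noise per printed compound spot.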 As to conditions: COS7 cell lysate, fluorescence, higher = more signal.
Assay [16] in a line: compound binding in COS7 lysate, probe aLAP1, primary screen, cell lysate, small-molecule microarray (AID 1124).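 Note: lysate comes from COS7 cells expressing LAP1 and is applied at 0.3 µg/mL; score merges spot fluorescence near 667 nm with signal-to-noise over triplicate slides.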 Conditions: probe aLAP1, fluorescence, higher = more signal.
The subject of another assay is Sam68 (KHDRBS1). In words: Sam68 small-molecule binders, primary screen, biochemical, small-molecule microarray, 635 nm fluorescence (AID 1125).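 Note: score merges 667 nm channel intensity with signal to noise over triplicate slides.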 Conditions: small-molecule microarray binding, higher = more signal.
In assay [17] the test system is Chordin-like protein 2 (CHRDL2). As to the kind of experiment: CHRDL2 small-molecule binders, primary screen, biochemical, small-molecule microarray, 635 nm fluorescence (AID 1126).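 Note: printed compound slides probed with Chrdl2 protein at 4 µg/mL for 1 h at 4 C; score merges 667 nm emission intensity with signal to noise over three replicate slides.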 Conditions: small-molecule microarray binding, fluorescence 635 nm; higher = more signal.
Assay [18] concerns the target Concanavalin-A (Canavalia ensiformis) (UniProt P02866). As to the kind of experiment: ConA small-molecule binders, primary screen, artefact control for SMM control protein annotation, biochemical, small-molecule microarray, Alexa647 label, 635 nm (AID 1127).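 Note: z combines 667 nm emission intensity with signal-to-noise across three replicate slides.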 As to conditions: ConA-A647 binding fluorescence, higher = more signal.

The structures appear in SMILES notation. The source made the active and inactive calls.

Chain of Concanavalin-A (Canavalia ensiformis) (P02866 whole entry, looked up): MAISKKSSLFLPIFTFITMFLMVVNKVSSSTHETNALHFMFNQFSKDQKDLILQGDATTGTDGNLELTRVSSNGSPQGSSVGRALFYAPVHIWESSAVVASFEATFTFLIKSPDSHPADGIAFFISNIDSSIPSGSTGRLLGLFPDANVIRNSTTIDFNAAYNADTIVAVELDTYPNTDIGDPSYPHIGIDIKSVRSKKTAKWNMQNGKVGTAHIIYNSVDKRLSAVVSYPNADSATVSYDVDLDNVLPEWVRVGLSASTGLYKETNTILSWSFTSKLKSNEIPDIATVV
Chain of Torsin-1A-interacting protein 1 (Homo sapiens) (Q5JTV8 whole entry, looked up): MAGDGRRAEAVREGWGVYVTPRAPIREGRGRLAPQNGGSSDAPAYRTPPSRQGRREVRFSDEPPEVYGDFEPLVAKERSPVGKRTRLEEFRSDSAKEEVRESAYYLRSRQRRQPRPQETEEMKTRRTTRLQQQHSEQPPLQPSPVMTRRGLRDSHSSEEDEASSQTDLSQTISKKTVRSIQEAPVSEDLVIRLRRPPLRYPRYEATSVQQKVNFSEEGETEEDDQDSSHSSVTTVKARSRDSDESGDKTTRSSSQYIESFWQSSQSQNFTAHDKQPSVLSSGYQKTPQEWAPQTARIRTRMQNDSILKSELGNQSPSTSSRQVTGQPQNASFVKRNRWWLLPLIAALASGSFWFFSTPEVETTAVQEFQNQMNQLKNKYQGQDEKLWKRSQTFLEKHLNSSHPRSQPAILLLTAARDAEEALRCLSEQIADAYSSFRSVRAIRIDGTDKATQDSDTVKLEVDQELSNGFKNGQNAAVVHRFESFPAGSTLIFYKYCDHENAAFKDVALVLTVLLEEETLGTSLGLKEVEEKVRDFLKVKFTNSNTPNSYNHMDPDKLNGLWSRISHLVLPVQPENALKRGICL
Chain of Alpha-bungarotoxin (Bungarus multicinctus) (P60615 whole entry, looked up): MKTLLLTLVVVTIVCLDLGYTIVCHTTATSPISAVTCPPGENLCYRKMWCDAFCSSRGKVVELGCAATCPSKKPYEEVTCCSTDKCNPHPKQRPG
Chain of Left-right determination factor 2 (Homo sapiens) (O00292 whole entry, looked up): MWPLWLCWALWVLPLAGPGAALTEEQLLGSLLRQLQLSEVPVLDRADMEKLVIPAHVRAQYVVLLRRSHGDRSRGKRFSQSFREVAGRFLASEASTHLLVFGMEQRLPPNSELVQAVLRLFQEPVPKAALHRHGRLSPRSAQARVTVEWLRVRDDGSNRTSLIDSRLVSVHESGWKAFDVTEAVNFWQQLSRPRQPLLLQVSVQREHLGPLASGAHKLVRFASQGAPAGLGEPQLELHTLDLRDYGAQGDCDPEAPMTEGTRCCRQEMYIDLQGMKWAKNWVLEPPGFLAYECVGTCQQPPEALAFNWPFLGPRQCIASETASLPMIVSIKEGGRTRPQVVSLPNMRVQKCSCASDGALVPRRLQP
Chain of Albumin (Bos taurus) (P02769 whole entry, looked up): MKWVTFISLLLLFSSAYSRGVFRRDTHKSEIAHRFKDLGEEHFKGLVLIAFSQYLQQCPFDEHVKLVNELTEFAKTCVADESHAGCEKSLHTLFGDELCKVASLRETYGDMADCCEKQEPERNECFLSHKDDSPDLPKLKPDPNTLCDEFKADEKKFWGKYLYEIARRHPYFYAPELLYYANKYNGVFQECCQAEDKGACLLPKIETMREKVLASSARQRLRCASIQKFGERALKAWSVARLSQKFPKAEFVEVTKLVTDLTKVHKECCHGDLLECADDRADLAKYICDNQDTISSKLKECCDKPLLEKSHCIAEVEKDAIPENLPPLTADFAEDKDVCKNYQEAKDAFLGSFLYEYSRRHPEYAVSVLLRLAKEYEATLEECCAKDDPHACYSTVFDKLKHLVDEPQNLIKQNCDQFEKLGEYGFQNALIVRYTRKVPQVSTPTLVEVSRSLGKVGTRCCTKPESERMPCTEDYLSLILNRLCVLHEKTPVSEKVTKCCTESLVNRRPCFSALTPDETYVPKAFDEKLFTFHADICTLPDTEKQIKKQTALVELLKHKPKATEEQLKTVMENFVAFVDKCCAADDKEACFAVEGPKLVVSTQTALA

`CC(=O)NCCCC[C@@H]1NC(=O)[C@@H]2C[C@H](C(=O)NCc3ccc(F)cc3)[C@H](c3ccc(O)cc3)N2C1=O`: the composite z-score in [1] was 0.0999; in [3], 0.591; in assay [4], 0.0633; in assay [5], -0.72; in [6], -0.103; in assay [7], 0.785. Also, the composite z-score in assay [8] was -0.314; in [9], 0.362; in assay [10] it was 0.346; with Albumin (Bos taurus), -1.25; in [12], -0.0391; in assay [13], -0.153. The composite z-score in assay [14] is 0.715; in assay [15], 1.79; in [16] it was 0.453; in the assay on Sam68 (KHDRBS1), 1.02; in assay [17] it was 0.526; in assay [18], 1.15. In [2], the z-score was -0.673. In addition, the composite Z-score in [11] is 0.15 (inactive).

`C=C[C@H](C)[C@H](O)c1ccc(OCCO)cc1`: the composite z-score in assay [1] is -2.7; in [3], -1.42; in [4] it was -0.215; in assay [5] it was 0.486; in assay [6], -0.139; in assay [7] it was -0.108. The composite z-score in assay [8] is -0.278; in [9] it was -1.26; in [10] it was -1.27; with Albumin (Bos taurus), -0.529; in assay [12], -0.502; in assay [13], -0.185. Besides, the composite z-score was 0.264 in assay [14]; -1.09 in [15]; -0.177 in assay [16]; -1.74 in the assay with Sam68 (KHDRBS1); -2.23 in assay [17]; -0.802 in assay [18]. Also, the z-score in assay [2] is -1.54. Moreover, in [11], the composite Z-score is -0.254 (inactive).

Consider `CC(C)N1C(=O)c2ccccc2[C@](C)(C(=O)NC2CC2)[C@@H]1c1ccc(CO)cc1`, for which the composite z-score was 0.591 in assay [1]; 0.0197 in assay [3]; 0.391 in [4]; -0.34 in [5]; -0.096 in assay [6]; -0.138 in [7]. Moreover, the composite z-score is 0.214 in assay [8]; 0.507 in [9]; 0.931 in assay [10]; 0.375 with Albumin (Bos taurus); -0.0557 in [12]; -0.171 in [13]. The composite z-score was 0.665 in assay [14]; 1.41 in assay [15]; -0.141 in [16]; 0.424 with Sam68 (KHDRBS1); 0.172 in assay [17]; 0.699 in assay [18]. In assay [2], this compound gave a z-score of -0.479. In assay [11], the composite Z-score was -0.116 (inactive).

Turning to `C=C(CCCC)C(=O)CC[C@@H](OC(=O)c1ccccc1-c1ccccc1C(=O)O)c1ccc(CO)o1`, the composite z-score in [1] is 0.776; in assay [3] it was 0.584; in [4], -0.213; in assay [5], -0.483; in assay [6], -0.0478; in assay [7], 0.108. The composite z-score in assay [8] was -0.266; in [9], 1.23; in assay [10], -0.146; in the assay with Albumin (Bos taurus), 0.26; in assay [12], 0.135; in assay [13] it was -0.0028. Further, the composite z-score in assay [14] was determined as 0.549; in assay [15], 0.413; in assay [16] it was 0.941; in the assay on Sam68 (KHDRBS1) it was 1.18; in assay [17], 0.593; in assay [18], 0.786. In assay [2], the z-score is -0.705. Further, in assay [11], the composite Z-score is -0.27 (inactive).

For `CCCNC(=O)[C@@]1(C)c2ccccc2C(=O)N(Cc2cc(F)cc(C(F)(F)F)c2)[C@H]1c1ccc(CO)cc1`, the composite z-score in [1] is 0.843; in [3], -0.742; in [4] it was 0.685; in assay [5] it was 0.499; in assay [6], -0.0405; in [7], 0.0469. Besides, the composite z-score was 1.03 in [8]; 0.296 in assay [9]; -0.0457 in [10]; 0.695 with Albumin (Bos taurus); -0.201 in assay [12]; -0.0569 in assay [13]. Besides, the composite z-score in [14] is 0.587; in assay [15], 2.24; in [16] it was -0.337; in the assay with Sam68 (KHDRBS1), -0.0127; in [17], -1.76; in assay [18] it was -0.365. The z-score in assay [2] was -0.372. Further, the composite Z-score in [11] is 0.373 (inactive).
